This note sets out measurements from PubChem BioAssay (NCATS).

Structures are written as SMILES. Where “and” joins values, the source holds several entries; their conditions need not be identical. Equal values may be shown once. Records with an inconclusive call do not appear. Entries that show only a call come without a potency. Calls of active or inactive are those of the source. Calls follow the shape of the dose curve; as a rule, active = well fitted curve in the direction sought with a large enough effect; inconclusive = small, poorly fitted or top-dose-only effect, or another doubt; inactive = no such curve, though single readings can be large; an effect the other way counts as inactive or inconclusive. Positions of bridges follow the written chain, without caps; N, C: chain ends. Non-standard residues stand in square brackets, D forms with d. Residues, ends and D or L forms follow the SMILES beside them. ξ: configuration not given here. *: point of attachment. Octanoyl(6-Me) = CCC(C)CCCCC(=O)*; ξThr(3R) = C[C@@H](O)C(N)C(=O)O; dDab = NCC[C@@H](N)C(=O)O; Dab = NCC[C@H](N)C(=O)O; Nva = CCC[C@H](N)C(=O)O; Cbz = O=C(OCc1ccccc1)*

A short description of one test: Primary qHTS for small molecule stabilizers of the endoplasmic reticulum resident proteome: Secreted ER Calcium Modulated Protein (SERCaMP) assay (AID 1508630). To be noted: SH-SY5Y GLuc-SERCaMP (Gaussia luciferase released on ER calcium loss) secretion, thapsigargin, luminescence; series mostly up to 38.4 µM. The essentials:
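GLuc-SERCaMP-expressing SH-SY5Y cells, pretreated 16 h with compound, are challenged with thapsigargin to empty ER calcium stores; after 4 h, coelenterazine is added directly to the medium and luminescence is imaged.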
As for `O=C(CN1C(=O)C2(CCCC2)NC[C@H]1c1cc(F)cc(F)c1)Nc1ccc2c(c1)C[C@@]1(C2)C(=O)Nc2ncccc21`, the outcome was inactive.
In the case of `CCC[C@@H](C=O)NC(=O)[C@H](CC(C)C)NC(=O)[C@H](CC(C)C)NC(=O)OCc1ccccc1` (Cbz-Leu-Leu-[Nva]-aldehyde), the outcome was inactive.
Consider `Cn1c(Nc2ccc(C(F)(F)F)cc2)nc2cc(Oc3ccnc(-c4ncc(C(F)(F)F)[nH]4)c3)ccc21`, for which the outcome was inactive.
The same measure, in the same setting: under `N=c1ccn2c(n1)O[C@H]1[C@@H](O)[C@@H](CO)O[C@H]12` stands “inactive”; under `CC(C)NC[C@@H](C(=O)N1CCN(c2ncnc3c2[C@H](C)C[C@H]3O)CC1)c1ccc(Cl)cc1`, “inactive”.
`O=C(c1ccc(F)cc1)N1CCC[C@H](c2nc(-c3ccc(F)cc3)no2)C1`: the outcome was inactive.
With `O=C(Nc1cccc(Nc2ncc(Br)c(NCCc3cnc[nH]3)n2)c1)N1CCCC1`, the outcome was inactive.
`COc1cc(C)c(Sc2cnc(NC(=O)c3ccc(CNC(C)C(C)(C)C)cc3)s2)cc1C(=O)N1CCN(C(C)=O)CC1` (stereo not drawn): the result was inactive.
With `CC(=O)OC[C@@H]1O[C@@H](n2ccc(=O)[nH]c2=O)[C@H](OC(C)=O)[C@H]1OC(C)=O`, the result was inactive.
Turning to `C[N+](C)([O-])CCNc1ccc(NCC[N+](C)(C)[O-])c2c1C(=O)c1c(O)ccc(O)c1C2=O`, the outcome was inactive.
Consider `C[C@@H](Cc1cc2c(c(C(N)=O)c1)N(CCCO)CC2)NCCOc1ccccc1OCC(F)(F)F`, for which the outcome was inactive.

Another test in a line: Primary qHTS for inhibitors of nuclear receptor binding SET domain protein 2 (NSD2) in an isogenic RCH-ACV NSD2 p.E1099K mutant (9B) (AID 1645876). Also: nearly all actives have a fitted effect of over 70% in size. Also: potency is read from the fitted curve at half-maximal effect. To be noted: RCH-ACV (leukaemia line) NSD2 E1099K (9B) viability, CellTiter-Glo, 72 h; series mostly up to 44.9 µM.
As for `CCNC(=O)Nc1ccc(-c2nc3c(c(N4CCOC[C@H]4C)n2)CCN(C2COC2)C3)cc1`, the Potency was 0.731 µM (active).
Still for that read-out and setting: under `CC(N[C@H]1CCCC[C@H]1NC(=O)c1ccc(Cl)cc1)c1cccc2ccccc12` (stereo partly drawn) stands 6.61 µM (active); under `Cc1cc(Nc2ncc3c(n2)N(C)C(=O)N(c2cc(NC(=O)c4cccc(C(F)(F)F)c4)ccc2C)C3)n(C)n1`, 0.132 µM (active).
Take `C[C@@H]1CC[C@@]2(OC1)OC1CC3C4CC=C5CC(O)CCC5(C)C4CCC3(C)C1[C@@H]2C` (stereo partly drawn): the Potency result was “inactive”.
In the case of `C[C@](Cc1c[nH]c2ccccc12)(NC(=O)OC1C2CC3CC(C2)CC1C3)C(=O)NC[C@H](NC(=O)CCC(=O)O)c1ccccc1` (stereo partly drawn), the Potency entry is “inactive”.
With `COc1cc([C@@H]2c3cc4c(cc3[C@H](O)[C@H]3COC(=O)[C@@H]23)OCO4)cc(OC)c1OC`, the Potency is 0.662 µM (active).
For `CCN(CC)Cc1ccc2cc(COC(=O)Nc3ccc(C(=O)NO)cc3)ccc2c1`, the Potency is 290 nM (active) and 742 nM (active).
For `CC(C)(C)c1nc2c3cc[nH]c(=O)c3c3cc(F)ccc3c2[nH]1`, the Potency is 0.662 µM (active).
In the case of `CCC[C@H]1C[C@H](C(=O)N[C@@H]([C@@H]2O[C@@H](SC)[C@@H](O)[C@@H](O)[C@@H]2O)[C@H](C)Cl)N(C)C1`, the Potency entry is “inactive”.
In the case of `O=C(CCCCCCC(=O)Nc1cccnc1)NO`, the Potency is 4.17 µM (active).
With `c1ccc(CNc2nc(NCc3ccccc3)c3ccccc3n2)cc1`, the Potency was 5.9 µM (active).
In the case of `COc1cc(O)c2c(c1)C1OC1C[C@H](O)[C@H](O)C(=O)C=CC[C@H](C)OC2=O` (stereo partly drawn), the Potency is 3.72 µM (active).
As to `C[C@@H]1C(=O)O[C@H]2CC34[C@H]5C[C@@H](C(C)(C)C)C36[C@H](OC(=O)[C@@H]6O)O[C@@]4(C(=O)O5)[C@]21O` (stereo partly drawn), the Potency entry is “inactive”.
As to `Nc1ccc(C(=O)Nc2cccc(-c3nc(N4CCOCC4)c4oc5ncccc5c4n3)c2)cn1`, the Potency is 1.15 µM (active) and 1.48 µM (active).
Turning to `c1cc(N[C@@H]2CCNC2)nc(-c2cnc3ccc(-c4cn[nH]c4)cn23)c1`, the Potency was 2.63 µM (active).
In the case of `Cc1ccc2nc(NCCN)c3ncc(C)n3c2c1`, the Potency is 9.2 µM (active) and 4.68 µM (active).
Take `COc1cc(C(=O)NC2CCN(C)CC2)ccc1Nc1ncc2c(n1)N(C1CCCC1)CCC(=O)N2C(C)C`: the Potency is 13.2 µM (active).
In the case of `CCC(C)CCCCC(=O)N[C@@H](CCN)C(=O)NC(C(=O)N[C@H](CCN)C(=O)N[C@@H]1CCNC(=O)C([C@@H](C)O)NC(=O)[C@@H](CCN)NC(=O)[C@@H](CCN)NC(=O)[C@@H](CC(C)C)NC(=O)[C@H](Cc2ccccc2)NC(=O)[C@H](CCN)NC1=O)[C@@H](C)O` (stereo partly drawn) ({Octanoyl(6-Me)}-[Dab][ξThr(3R)][dDab][dDab][Dab]F[dL][dDab][dDab][ξThr(3R)]; lactam 4-C), the Potency entry is “inactive”.
Take `Oc1ccc(-c2ccc(-c3cc(Nc4cccc(CNC5CC5)c4)n[nH]3)cc2)c(O)c1`: the Potency was 1.48 µM (active).
For `CC(C)C[C@H](NC(=O)[C@@H](NC(=O)c1cccc(-c2ccccc2)n1)[C@@H](C)O)B(O)O`, the Potency was 29 nM (active) and 32.3 nM (active).
Consider `CN1C(C(=O)Nc2ccccn2)=C(O)c2sc(Cl)cc2S1(=O)=O`, for which the Potency entry was “inactive”.
Still for that read-out and setting: then `Nc1nc(=O)n([C@H]2C[C@H](O)[C@@H](CO)O2)cc1F`, with 0.0118 µM (active).
With `O=C(O)CCCCC(CCSCc1ccccc1)SCc1ccccc1` (stereo not drawn), the Potency result is “inactive”.
Consider `CC[C@@]1([C@@H]2O[C@@H]([C@H]3O[C@@](O)(CO)[C@H](C)C[C@H]3C)C[C@H]2C)CC[C@H]([C@]2(C)CC[C@]3(C[C@H](O)[C@@H](C)[C@@H]([C@@H](C)[C@@H](OC)[C@H](C)C(=O)O)O3)O2)O1`, for which the Potency was 0.162 µM (active).
Still for that read-out and setting: then `CCOC(=O)C=C[C@H](C[C@@H]1CCNC1=O)NC(=O)[C@@H](CC(=O)[C@@H](NC(=O)c1cc(C)on1)C(C)C)Cc1ccc(F)cc1`, with “inactive”.
For `C[C@H](NC(=O)Cc1cc(F)cc(F)c1)C(=O)N[C@H](C(=O)OC(C)(C)C)c1ccccc1`, the Potency result was “inactive”.
`O=C(CN1C(=O)C2(CCCC2)NC[C@H]1c1cc(F)cc(F)c1)Nc1ccc2c(c1)C[C@@]1(C2)C(=O)Nc2ncccc21`: the Potency entry is “inactive”.
For the molecule `CCC[C@@H](C=O)NC(=O)[C@H](CC(C)C)NC(=O)[C@H](CC(C)C)NC(=O)OCc1ccccc1` (Cbz-Leu-Leu-[Nva]-aldehyde), the Potency is 2.09 µM (active).
`Cn1c(Nc2ccc(C(F)(F)F)cc2)nc2cc(Oc3ccnc(-c4ncc(C(F)(F)F)[nH]4)c3)ccc21`: the Potency was 7.31 µM (active) and 5.25 µM (active).
In the case of `N=c1ccn2c(n1)O[C@H]1[C@@H](O)[C@@H](CO)O[C@H]12`, the Potency was 0.0209 µM (active).
As for `CC(C)NC[C@@H](C(=O)N1CCN(c2ncnc3c2[C@H](C)C[C@H]3O)CC1)c1ccc(Cl)cc1`, the Potency is 1.66 µM (active).
On the same count and under the same terms, then `O=C(c1ccc(F)cc1)N1CCC[C@H](c2nc(-c3ccc(F)cc3)no2)C1`, with “inactive”; and `O=C(Nc1cccc(Nc2ncc(Br)c(NCCc3cnc[nH]3)n2)c1)N1CCCC1`, with 0.934 µM (active); and `COc1cc(C)c(Sc2cnc(NC(=O)c3ccc(CNC(C)C(C)(C)C)cc3)s2)cc1C(=O)N1CCN(C(C)=O)CC1` (stereo not drawn), with 7.42 µM (active).
For `CC(=O)OC[C@@H]1O[C@@H](n2ccc(=O)[nH]c2=O)[C@H](OC(C)=O)[C@H]1OC(C)=O`, the Potency entry is “inactive”.
With `C[N+](C)([O-])CCNc1ccc(NCC[N+](C)(C)[O-])c2c1C(=O)c1c(O)ccc(O)c1C2=O`, the Potency was 0.0525 µM (active).
`C[C@@H](Cc1cc2c(c(C(N)=O)c1)N(CCCO)CC2)NCCOc1ccccc1OCC(F)(F)F`: the Potency result is “inactive”.
